Compound activity: PubChem, National Center for Advancing Translational Sciences (NCATS)
DT40 TDP1 CPT: qHTS for Inhibitors of human tyrosyl-DNA phosphodiesterase 1 (TDP1): qHTS in cells in presence of CPT | Potency, µM (highest dose often 46.2 µM), for inactives: top-dose activity change, negative = growth inhibition, most hits filed as inhibitors | chicken DT40 Tdp1-/-;hTDP1 cells + 20 nM CPT, ATP luminescence, 48 h | 420,000 tested, 12% active; further: potency means the concentration at half of the fitted maximal effect; nearly all actives have a fitted effect of over 55% in size
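Chicken DT40 Tdp1-/- cells stably complemented with human TDP1 were seeded at 400 cells/well in medium containing 20 nM camptothecin, exposed to pin-transferred compounds, and grown at 37 °C for at least 48 hr. Viability was read as ATP luminescence.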
HT1080 IDH1KD tx: qHTS for induction of synthetic lethality in tumor cells producing 2HG: qHTS for the HT-1080-IDH1KD cell line; 360,000 tested, 2% active; HT-1080 IDH1 knockdown viability, ATP luminescence, 48 h; Potency, µM (titrated, usually from 46.1 µM), for inactives: at the top dose activity, negative = toxicity, most hits filed as cytotoxic;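 further: potency means the concentration at half of the fitted maximal effect; 0% = DMSO wells and -100% = cell-free medium wells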
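Luminescent ATP read-out (CellTiter-Glo, 10 min at room temperature) after 48 h compound exposure at 37 °C gave viability of IDH1-knockdown HT-1080 cells. Activity was normalised to DMSO and cell-free wells, then fitted as concentration-response curves.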
ELG1 repair inh: qHTS screen for small molecules that inhibit ELG1-dependent DNA repair in human embryonic kidney (HEK293T) cells expressing luciferase-tagged ELG1; HEK293T ELG1-luciferase reporter, luminescence, 16 h; DNA damage induced by 5-fluorouridine; Potency, µM (series often up to 46.1 µM), for inactives: at the top dose activity change, negative = inhibition, actives largely listed as inhibitors; 330,000 tested, 2.3% active; AID 504467, 2011; further: potency means the concentration at half of the fitted maximal effect; nearly all actives have a fitted effect of over 55% in size
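HEK293T cells expressing luciferase-tagged ELG1 (2,000/well) received 5-Fluorouridine plus compound or DMSO for 16 hr at 37 °C. Luciferase was read by ONE-Glo luminescence after 30 min at room temperature.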
HT1080NT lethal: qHTS for induction of synthetic lethality in tumor cells producing 2HG: qHTS for the HT-1080-NT fibrosarcoma cell line; 360,000 tested, 1.6% active; HT-1080-NT fibrosarcoma viability, CellTiter-Glo ATP luminescence, 48 h; Potency, µM (titrated, usually from 46.1 µM), inactives show top-dose activity, negative = less viability, hits mostly cytotoxic;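 further: NT is the 2HG producing partner of a matched IDH1 knockdown line; potency means the concentration at half of the fitted maximal effect; 0% = DMSO-treated cells and -100% = media-only wells without cells; nearly all actives have a fitted effect of over 55% in size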
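750 cells/well, RPMI + 5% FBS; 2 h settle, compound pin-transfer, 48 h at 37 degrees C. CellTiter-Glo 10 min RT, luminescence. Normalized to DMSO and media-only wells.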
TDP1 cell noCPT: qHTS for Inhibitors of human tyrosyl-DNA phosphodiesterase 1 (TDP1): qHTS in cells in absence of CPT | DT40 Tdp1-/- hTDP1 cells, no CPT, ATP luminescence, 48 h | Potency, µM (highest dose often 46.2 µM), for inactives: at the top dose activity change, negative = growth inhibition, most hits filed as inhibitors | 420,000 tested, 15% active; further: potency means the concentration at half of the fitted maximal effect; nearly all actives have a fitted effect of over 55% in size
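No-CPT arm: Tdp1-/-;hTDP1 DT40 cells (400/well) plus compounds, incubated ≥48 hr at 37 °C. Readout CellTiter-Glo luminescence.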
IL1B secr inh: qHTS for Inhibitors of Inflammasome Signaling: IL-1-beta AlphaLISA Primary Screen | THP-1 LPS/ATP IL-1B secretion, AlphaLISA, 16 h; active compounds read low | 360,000 tested, 4.7% active | activity change, % at 57.5 µM; in the data active means activity change below about -50%; inconclusive means mostly about -30% to -49%
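THP-1 cells pretreated 1 hr with compounds (up to 57.5 uM final), then stimulated with LPS (250 ng/mL final) plus ATP (1.25 mM final); secreted IL-1B measured by AlphaLISA after 16 hr, decreased signal indicating inhibition.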
* hit, by the source's call; ? = inconclusive; . = no result given; [ ] = remark or other dose. Shown are actives, neighbours in structure and some others; about 19% of the full set was active somewhere. Unless noted, the call rests on the fitted dose curve; in most records, active means well fitted curve in the direction sought with a large enough effect; inconclusive means small, poorly fitted or top-dose-only effect, or another doubt; inactive means no such curve, though single readings can be large; an effect the other way counts as inactive or inconclusive. Unless noted, on the % scale 0 is the no-effect control and ±100 the full control effect.

SMILES | DT40 TDP1 CPT | HT1080 IDH1KD tx | ELG1 repair inh | HT1080NT lethal | TDP1 cell noCPT | IL1B secr inh
COc1cc(NC(=O)N2CCNC2=O)cc(C(=O)Nc2cccc(C(F)(F)F)c2)c1 | 3.7µM* | 5.8µM* | ? | 4.6µM* | 4.1µM* | 38
CCNc1ncc2nc(CCc3ccccc3)c(=O)n(Cc3ccc(F)cc3)c2n1 | -10% | . | . | . | 1% | .
COc1ccc(C2CC(C)(c3ccc(OC)cc3OC)Nc3ccccc3N2)c(OC)c1 (stereo not drawn) | 1% | -1% | ? | -2% | 6% | 0
O=C(COC(=O)c1ncc(Cl)c(Cl)c1Cl)NC(=O)c1ccccc1 | 23% | -1% | ? | 14% | -2% | 2
CCC(Sc1nc2ncccc2o1)C(=O)Nc1ccc(OC)c(OC)c1 (stereo not drawn) | 5% | . | . | . | -15% | .
CC(=O)c1sc(C(C)(C)C)cc1NC(=O)/C=C/C(=O)O | -27% | -8% | ? | -6% | ? | -96*
COc1ccc(/C=C\c2onc(C)c2S(=O)(=O)N2CCC(C(=O)Nc3cccc(Cl)c3)CC2)cc1 | 6.5µM* | . | . | . | 9.2µM* | .
COc1ccc([N+](=O)[O-])cc1N(CC(O)CN1CCOCC1)S(=O)(=O)c1ccccc1 (stereo not drawn) | ? | 9% | -6% | -2% | -24% | -12
Cc1noc(C)c1-c1ccc(C(=O)NCCN2CCOCC2)c2occc12 | ? | 5% | . | 8% | 29µM* | 0
Cc1cc(NC(=O)COCc2cc(-c3ccc(F)cc3)on2)ccc1Br | 5% | . | . | . | -7% | .
COc1ccc(-c2ccc3c(c2)[C@@H]2C[C@H]4[C@@H](C(=O)N2CC3)[C@H](C)ON4C)cc1 | ? | 4% | . | 0% | ? | 7
CCOc1ccc(NS(=O)(=O)c2ccc3[nH]cc(C(=O)N4CCCC4)c(=O)c3c2)cc1 | -1% | . | . | . | ? | .
O=C(O)/C(=C\c1ccc(Br)cc1)NC(=O)c1cccs1 | -3% | 4% | 13% | -9% | -11% | -19
CCOC(=O)c1ccc(-c2ccc3c(=O)c4ccccc4n(C)c3c2)cc1F | 15µM* | 18% | -13% | 7% | ? | 45
Cc1ccc(NC(=O)C2CCN(S(=O)(=O)c3ccc4[nH]c(=O)ccc4c3)CC2)cc1C | 2% | . | . | . | -18% | .
O=CNc1ccc2c(c1)Cc1cc([N+](=O)[O-])ccc1-2 | ? | 5.2µM* | . | 5.8µM* | 13µM* | -55*
CCOc1ccc(OCCSc2nc(C)cc(=O)[nH]2)cc1 | 12µM* | 2% | ? | -2% | 21µM* | 15
CCN1CCN(Cc2ccc(NC(=O)c3cc(NC(=O)C4=NN(c5ccccc5)C(=O)C4)cc(OC)c3)cc2C(F)(F)F)CC1 | ? | -2% | ? | -3% | ? | -3
CCN(C(=O)CSc1nc2ccccc2n1Cc1cc(C)ccc1C)c1ccccc1 | 16µM* | . | . | . | 23µM* | .
CCCN1CNc2c(c(=O)[nH]c(=S)n2CCc2ccccn2)C1 | -16% | 1% | . | 20% | -26% | .
CC(=O)NC1=C(C#N)C(c2ccccc2)c2c(ccc3ccccc23)O1 (stereo not drawn) | 8.2µM* | 15µM* | ? | ? | 7.3µM* | 60
COc1ccc(C(c2nnnn2C(C)(C)C)N2CCN(C/C=C/c3ccccc3)CC2)cc1 (stereo not drawn) | ? | 13% | . | 24% | ? | -16
CCO[C@@H]1OC(C(=O)NCc2nc3ccccc3[nH]2)=C[C@H](c2cn(C(C)=O)c3ccccc23)[C@H]1CCCO | ? | -9% | ? | -10% | 16µM* | ?
CCOC(=O)C1CCCN(S(=O)(=O)c2ccc(OC)cc2)C1 (stereo not drawn) | -22% | 8% | -9% | 11%[9.24 µM] | -15% | 0
COc1ccc(-c2ccc(OC)c([C@H]3[C@H]4C=CC[C@@H](C)[C@@H]4C(=O)N3Cc3ccccc3)c2)cc1OC | ? | 6% | -20% | 13% | 16µM* | -17
SMILES | DT40 TDP1 CPT | HT1080 IDH1KD tx | ELG1 repair inh | HT1080NT lethal | TDP1 cell noCPT | IL1B secr inh
COC(=O)c1ccccc1NC(=O)COC(=O)c1ccco1 | 7% | 2% | 4% | 5% | -6% | 9
C=CC[N+]1([C@H]2C[C@H]3[C@@H]4CC[C@H]5C[C@H](OC(C)=O)[C@@H](N6CCCCC6)C[C@]5(C)[C@H]4CC[C@]3(C)[C@H]2OC(=O)CC)CCCCC1 | -5% | . | . | . | -16% | .
COC(=O)c1ccc(C2CC(=O)Nc3c2c(C)nn3-c2nc(C)cc(C)n2)cc1 (stereo not drawn) | ? | . | . | . | -25% | .
COc1ccc(NC(=O)COC(=O)C2CCCN2C(=O)OC(C)(C)C)cc1Cl (stereo not drawn) | -2% | 5% | . | 7% | 8% | ?
Cc1ccc2oc(C(=O)N(Cc3ccccc3)C3CCS(=O)(=O)C3)c(C)c2c1 (stereo not drawn) | ? | -3% | -17% | -6% | -28% | 11
CCOc1ccc(S(=O)(=O)c2c(C(=O)c3ccccc3)cnc3cc4c(cc23)OCCO4)cc1 | ? | -2% | 3% | 1% | 10µM* | -26
O=C(Nc1ccc(Cl)cc1)NN1CCCCCC1 | 3% | -10% | . | -3% | -18% | -16
O=C(CSc1nc2c([nH]c3ccccc32)c(=O)n1-c1ccc(F)cc1)NC1CCCCC1 | 15µM* | . | . | . | ? | .
Cc1cscc1NC(=O)/C=C/C(=O)O | 4% | 19% | ? | 11% | -6% | .
